Assay results: paper PMC4336329 (PLoS ONE, 2015)
Screen size: about 310,000 compounds; about 14,000 (4.5%) showed an effect of 50% or more. The effect is printed as a negative number. This is one part of a sample in which strong results are shown more often than they occur.

molecular target: human ether-à-go-go-related gene (hERG) potassium channel (human, UniProt Q12809); experiment: primary screen, population patch clamp on CHO cells stably expressing hERG; higher = less effect of the substance
Sequence (Q12809 whole entry, looked up): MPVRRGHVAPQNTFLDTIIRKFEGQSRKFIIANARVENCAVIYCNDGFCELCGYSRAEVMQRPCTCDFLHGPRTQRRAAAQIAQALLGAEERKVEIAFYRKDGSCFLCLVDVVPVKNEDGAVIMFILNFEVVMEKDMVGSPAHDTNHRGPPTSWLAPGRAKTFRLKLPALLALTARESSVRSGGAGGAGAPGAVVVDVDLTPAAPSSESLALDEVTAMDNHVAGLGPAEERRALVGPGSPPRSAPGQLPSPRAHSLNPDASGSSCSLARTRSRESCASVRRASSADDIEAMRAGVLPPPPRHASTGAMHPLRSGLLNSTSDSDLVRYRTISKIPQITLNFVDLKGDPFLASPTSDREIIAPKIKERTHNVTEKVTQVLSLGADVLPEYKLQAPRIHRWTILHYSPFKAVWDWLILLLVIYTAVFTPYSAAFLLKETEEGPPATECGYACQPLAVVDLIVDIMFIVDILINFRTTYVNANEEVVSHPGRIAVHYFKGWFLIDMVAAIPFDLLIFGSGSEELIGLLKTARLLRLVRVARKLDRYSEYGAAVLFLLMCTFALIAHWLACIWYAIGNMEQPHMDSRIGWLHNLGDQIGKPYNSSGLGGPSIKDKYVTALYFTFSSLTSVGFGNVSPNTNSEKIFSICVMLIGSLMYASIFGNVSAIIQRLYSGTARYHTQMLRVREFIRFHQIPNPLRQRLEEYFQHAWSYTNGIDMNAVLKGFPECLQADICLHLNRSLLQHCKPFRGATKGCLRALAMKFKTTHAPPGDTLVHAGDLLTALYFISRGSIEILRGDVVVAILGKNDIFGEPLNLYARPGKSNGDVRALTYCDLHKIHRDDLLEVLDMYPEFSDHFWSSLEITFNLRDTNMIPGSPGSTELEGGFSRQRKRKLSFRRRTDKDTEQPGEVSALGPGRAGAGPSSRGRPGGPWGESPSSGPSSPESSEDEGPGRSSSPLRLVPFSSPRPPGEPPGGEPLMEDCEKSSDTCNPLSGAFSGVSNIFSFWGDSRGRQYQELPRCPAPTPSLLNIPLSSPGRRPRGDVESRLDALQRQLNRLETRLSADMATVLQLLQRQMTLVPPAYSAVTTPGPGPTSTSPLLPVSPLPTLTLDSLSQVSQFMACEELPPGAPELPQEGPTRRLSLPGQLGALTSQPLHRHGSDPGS
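Further: peak tail current of the secondary pulse compared with the same well before compound.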

Row | SMILES | hERG current change (%, negative = inhibition) at 10uM [%]
1 | Cc1c(Cl)cccc1NC(=S)/C(=C(\[O-])c1ccc(Cl)s1)[n+]1ccccc1 | 3.76
2 | COc1cc(/C=C2\C(=O)NN(c3ccccc3)C2=O)cc([N+](=O)[O-])c1O | 22
3 | CC(C)OCCCNC(=O)NC(=O)c1ccc(Cl)cc1 | -6.21
4 | Cc1cccc(C(=O)N2CCCC(N3CCN(c4cccc(Cl)c4)CC3)C2)n1 (stereo not shown) | -17.5
5 | Cc1ccc(C(=O)N/C(N)=N/c2nc3ccccc3o2)cc1 | -2.82
6 | COc1ccc(-c2nc3n(n2)C(c2cccnc2)C(C(N)=O)=C(C)N3)cc1 (stereo not shown) | -17.3
7 | O=C(OCC1OC(n2ccc(=O)[nH]c2=O)C(Cl)C1O)c1ccccc1 (stereo not shown) | -9.37
8 | Cn1c(=O)oc2cc(S(=O)(=O)NC3CCN(Cc4ccccc4)CC3)ccc21 | -36.4
9 | OCCCNc1nc(-c2ccc(Br)cc2)nnc1-c1ccc(Cl)cc1 | -52.3
10 | CCN1CCN(CCOc2ccc(Cl)cc2)CC1.O=C(O)C(=O)O | -34.3
11 | CCN1CCN(C2=C(NS(=O)(=O)c3ccc(C)cc3)C(=O)c3ccccc3C2=O)CC1 | -57.1
12 | CCCC(=O)N1CCN(Cc2nc3cc([N+](=O)[O-])ccc3n2C)CC1 | -36.8
13 | CN(C)S(=O)(=O)c1cccc(NC(=O)c2sccc2-c2ccccc2)c1 | -26.1
14 | COc1ccccc1NC(=O)CN1CCN(CC(=O)Nc2ccc3c(c2)OCO3)CC1 | -72
15 | CC(=O)N1CCN(C(=O)c2cc(-c3ccc(C)o3)nc3ccccc23)CC1 | -10.1
16 | O=C(COC(=O)/C=C/c1cccc(C(F)(F)F)c1)NCCN1C(=O)CSC1=O | -28.1
17 | O=C(CN1C(=O)C2C3C=CC(C4CC34)C2C1=O)Nc1cccc2ncccc12 (stereo not shown) | 0.881
18 | CC(C)Cn1c(CCCNC(=O)c2ccc(F)cc2)nc2ccccc21 | -50.3
19 | COc1ccc(C)cc1S(=O)(=O)N(CC(=O)O)c1ccc(C)cc1 | 5.39
20 | CS(=O)(=O)c1ccccc1-c1nnc(NC(=O)COc2ccc(Cl)cc2)o1 | -6.82
21 | CCOc1ccc(Cl)cc1S(=O)(=O)NC1CCCC1 | -3.26
22 | COc1ccc(C(=O)N/N=C(\C)c2ccc3c(c2)C2C=CCC2C(c2ccccc2)N3)cc1 (stereo not shown) | -1.79

Row | SMILES | hERG current change (%, negative = inhibition) at 10uM [%]
23 | CCOc1ccccc1NC(=O)C1C2CCC3C(CCC21)C3(Cl)Cl (stereo not shown) | -13.4
24 | C/C(=N\NC(=O)CNc1cccc2ccccc12)c1ccccc1 | 10.2
25 | COc1ccc(NC(=O)C2C3C=CC4(O3)C2C(=O)N(CCN2CCCCC2)C4C(=O)NC2CCCCC2)cc1 (stereo not shown) | 9.9
26 | CN(CCOc1cccc2ccccc12)Cc1ccccc1.O=C(O)C(=O)O | 0.659
27 | Clc1nc(-c2ccccc2)ncc1Oc1ccccc1 | 14.6
28 | Cc1ccccc1CN1CCC(n2nccc2NC(=O)c2ccc3c(c2)OCO3)CC1 | -9.06
29 | CCOC(=O)N1CCC(Nc2c(NCCN3CCN(c4cccc(Cl)c4)CC3)c(=O)c2=O)CC1 | -0.879
30 | CCN1CCN(C(=O)c2ccc(CSc3ccc(C)cc3)cc2)CC1 | -63.6
31 | COc1ccc(OC)c(CN2CCN(CCCc3ccccc3)C(CCO)C2)c1 (stereo not shown) | -68.6
32 | Nc1nc2ccccc2n1CCN1CCCC1 | 6.04
33 | CCN(CC)CCn1c(NCc2cccc(OC)c2)nc2ccccc21.Cl | -57.8
34 | COc1ccccc1N1CCN(CCCNC(=O)Nc2ccccc2C)CC1 | -33.7
35 | CCN(CC(=O)NCc1ccc(Cl)cc1)C(=O)COc1ccc(C)cc1C | -78.4
36 | O=C(CSc1ccccc1)Nc1cccc(S(=O)(=O)N2CCOCC2)c1 | -25.4
37 | CCOC(=O)c1c(OCCO)nn(-c2ccc(Cl)cc2)c1N | -51.8
38 | O=C(O)c1cc2nc(-c3ccccc3)cc(-c3ccccc3)n2n1 | 6.39
39 | O=C(N/N=C/c1ccc2c(c1)OCO2)/C(=C/c1ccc2c(c1)OCO2)NC(=O)c1ccccc1 | -20.7
40 | Cn1c(=O)n(C)c2cc([N+](=O)[O-])c(N3CCN(C(=O)C(C)(C)C)CC3)cc21 | -8.56
41 | CCCCn1nc(C(=O)NCC2COc3ccccc3O2)c2ccccc2c1=O (stereo not shown) | -49.1
42 | O=C(Nc1ccccc1N1CCN(c2ccccc2)CC1)c1ccccc1 | 8.61
43 | O=C(C1CCCN(S(=O)(=O)c2cc(Cl)ccc2Cl)C1)N1CCCC1 (stereo not shown) | -19.5
44 | O=C(CCc1nnc2ccc(NCc3ccccc3)nn12)N1CCC2(CC1)OCCO2 | 14.4

Row | SMILES | hERG current change (%, negative = inhibition) at 10uM [%]
45 | O=C(NCCOc1ccccc1Cl)c1ncn[nH]1 | -2.83
46 | Clc1c(-c2nnc3n2CCCCC3)sc2ccccc12 | -13.9
47 | O=C(COC(=O)CCCN1C(=O)c2ccccc2C1=O)Nc1cc(Cl)cc(Cl)c1 | -3.11
48 | N#Cc1sc2nc(-c3cccs3)cc(-c3ccc(Cl)cc3)c2c1N | -2.05
49 | CCOc1ccc(C(CC(=O)O)NS(=O)(=O)c2ccc(C)cc2)cc1OC (stereo not shown) | 10.3
50 | COc1ccc(S(=O)(=O)Nc2ccccn2)cc1 | 13.8
51 | COc1cc(S(=O)(=O)N2CCN(C)CC2)c(OC)cc1Cl | 13.2
52 | CC(C)c1ccc(N(CC(=O)NC(C)(C)C)C(=O)CCC(=O)Nc2nccs2)cc1 | 2.7
53 | CCOC(=O)c1cnc(-n2nc(C)cc2C)nc1NCCO | 10.5
54 | Cc1ccc(NCc2nnc(SCC(=O)c3ccccc3)n2Cc2ccco2)c(C)c1 | -7.53
55 | COc1cc(OC)cc(C(=O)NCCCCc2ccccc2)c1 | -56
56 | COc1ccc(C2=NS(=O)(=O)N(C)C(C(=O)Nc3ccc(F)cc3F)=C2)cc1 | 10.1
57 | O=C(NC(=S)Nc1ncccn1)c1ccccc1Cl | 11.8
58 | C/C(CC(=O)Nc1ccc2c(c1)OCCO2)=N\NC(=O)c1ccc([N+](=O)[O-])cc1Cl | -5.37
59 | CC(C)CC(=O)Nc1cccc(-c2nc3ccccc3[nH]2)c1 | -16.5
60 | CC(=O)N1CCN(Cc2nc3cc(NC(=O)c4ccc(Cl)cc4)ccc3n2C)CC1 | -65.8
61 | CN(C)c1nc(N)ncc1-c1ccc(Oc2ccccc2)cc1 | 18
62 | CCOCCCn1c(=NC(=O)c2cccs2)c(C#N)cc2c(=O)n3ccccc3nc21 | -76.9
63 | CC(C)CCNC(=O)c1ccc2c(Cl)c3c(nc2c1)CCC3 | 21.4
64 | CCCc1cc(=O)oc2cc(C)cc(OCC(=O)NCc3cccnc3)c12 | -44.4
65 | CCOc1ccc(NC(=O)CN(C)C(=O)c2cc([N+](=O)[O-])ccc2N2CCOCC2)cc1OCC | -52.5
66 | CCOC(=O)c1ccc(NC(=O)N2CCN(Cc3ccccc3)CC2)cc1 | -11.1

Row | SMILES | hERG current change (%, negative = inhibition) at 10uM [%]
67 | Cc1[nH]c2ccccc2c1C(=O)C(=O)NCC1CCCO1 (stereo not shown) | 6.3
68 | CCOc1ccc(NC(=O)CN2CCc3ccccc3C2)cc1 | -6.01
69 | CCOC(=O)c1cn2nc(Oc3cccc(C(F)(F)F)c3)ccc2n1 | -6.27
70 | CN([C@@H](C(=O)OC(C)(C)C)c1ccccc1)S(=O)(=O)c1cccc(S(=O)(=O)N(C)[C@@H](C(=O)OC(C)(C)C)c2ccccc2)c1 | 14.3
71 | CN(C)C(=S)Nc1cccc(C(F)(F)F)c1 | 5.67
72 | O=C(Nc1ccc(S(=O)(=O)NCC2CCCO2)cc1)c1ccccc1 (stereo not shown) | 2.19
73 | Clc1cccc(CSc2nnc(-c3cccnc3)n2Cc2ccco2)c1 | -74.3
74 | O=C(CC(c1ccccc1)c1cc(Br)ccc1O)NCCN1CCOCC1 (stereo not shown) | -34.7
75 | CC(/C=N/NC(=O)CNc1n[nH]c(=O)[nH]c1=O)c1ccccc1 (stereo not shown) | 2.52
76 | CCCc1cc(N2CCCC(C(=O)Nc3c(OC)cccc3OC)C2)n2ncnc2n1 (stereo not shown) | -10.7
77 | CCOC(=O)c1c(NC(=O)Nc2ccc(F)cc2)sc2c1CCN(C)C2 | -26
78 | CCOC(=O)C1CCN(C(=O)COC(=O)COc2ccc(Cl)cc2)CC1 | 13.3
79 | CCOCC(=O)Nc1ccc2c(c1)OCCO2 | 19.6
80 | O=C1CCN(Cc2ccccc2)CCN1[C@H](COc1ccccc1)Cc1ccccc1 | -56.4
81 | CCn1c(C)cc(C(=O)CSc2nnnn2C2CCCC2)c1C | -53.5
82 | O=[N+]([O-])c1ccccc1N/N=C1\CC2CC=CC12 (stereo not shown) | 46.5
83 | CC(=O)C1=C(O)C(=O)N(c2ccc(Br)cc2)C1c1cccc([N+](=O)[O-])c1 (stereo not shown) | 24.5
84 | CC(=O)c1ccccc1OCCCN1CCCCC1.O=C(O)C(=O)O | -31.8
85 | COC(=O)c1ccc(NC(=O)C2CCCN2S(=O)(=O)c2ccc(OC)cc2)cc1 (stereo not shown) | -16.8
